# Measurements published in PubChem BioAssay (EPA / NIEHS).
# Records with an inconclusive call do not appear. Activity calls are given as the source filed them. The calls were made as follows, unless noted: active = hit-call score of the fitted dose curve at least 0.9, where 1 is the maximum; inactive = score below 0.9.
# Assays:
# [1] = read-out: E-selectin (Homo sapiens) (UniProt P16581); experiment: BSK_3C_Eselectin: BioMAP Diversity Plus: 3C Assay for Eselectin Biomarker Activity (AID 2283015); conditions: primary human endothelial cells (HUVEC); actives raise or lower the signal;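 as to outcome: cell surface E-selectin protein quantified by ELISA 24 h after dosing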
# In short: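 E-selectin ELISA readout, fitted bidirectionally relative to DMSO, taken 24 h post-dosing in HUVEC cultures of the 3C system. Overt cytotoxicity tracked with sulforhodamine B staining of parallel wells.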
# [2] = read-out: Interleukin-1 alpha (IL1a), IL1A (gene 3552); experiment: BSK_BE3C_IL1a: BioMAP Diversity Plus: BE3C Assay for Interleukin-1 alpha (IL1a) Biomarker Activity (AID 2283016); conditions: primary human bronchial epithelial cells; actives raise or lower the signal
# In short: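 Human primary bronchial epithelial cells (BE3C system) were dosed with compound and IL-1a measured by ELISA 24 h later. Activity was fitted bidirectionally against DMSO baseline; cytotoxicity was tracked in parallel cultures by SRB total-protein staining.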
# [3] = read-out: Monocyte Chemoattractant Protein-1 (MCP1), CCL2 (gene 6347); experiment: BSK_3C_MCP1: BioMAP Diversity Plus: 3C Assay for Monocyte Chemoattractant Protein-1 (MCP1) Biomarker Activity (AID 2283017); conditions: primary human endothelial cells (HUVEC); actives raise or lower the signal
# In short: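 MCP-1 was measured by ELISA 24 h after dosing in primary HUVEC 3C cultures and fitted in both directions relative to DMSO; cytotoxicity was checked by SRB total-protein staining in parallel wells.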
# [4] = read-out: Monocyte Chemoattractant Protein-1 (MCP1), CCL2 (gene 6347); experiment: BSK_4H_MCP1: BioMAP Diversity Plus: 4H Assay for Monocyte Chemoattractant Protein-1 (MCP1) Biomarker Activity (AID 2283018); conditions: primary human endothelial cells (HUVEC); actives raise or lower the signal
# In short: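 Human umbilical vein endothelial cells (4H system) dosed with chemical; MCP-1 measured by ELISA 24 h after dosing. Bidirectional curve fitting against DMSO negative control as baseline; parallel SRB total-protein staining tracks overt cytotoxicity.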
# [5] = read-out: Monokine induced gamma interferon (MIG), CXCL9 (gene 4283); experiment: BSK_3C_MIG: BioMAP Diversity Plus: 3C Assay for Monokine induced gamma interferon (MIG) Biomarker Activity (AID 2283021); conditions: primary human endothelial cells (HUVEC); actives raise or lower the signal;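 as to AC50: MIG protein level measured by immunoassay in the treated endothelial cultures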
# In short: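 Primary human umbilical vein endothelial cells in the 3C system were exposed to chemical for 24 h, after which MIG was quantified by ELISA. Activity was fitted bidirectionally against DMSO as negative control and baseline.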
# [6] = target: human Vitamin D Receptor (VDR), VDR (gene 7421) (UniProt P11473); experiment: ATG_VDR_TRANS: Attagene TRANS-FACTORIAL HepG2 Assay for human Vitamin D Receptor (VDR) (AID 2283022; active = hit-call score of the fitted dose curve at least 0.9, where 1 is the maximum)
# In short: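 Transactivation by an exogenous VDR-Gal4 chimera in transiently transfected HepG2 cells was measured as reporter transcript level 24 hours after chemical treatment. RT-PCR products were analysed by capillary electrophoresis and fitted in the positive direction relative to DMSO.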
# [7] = read-out: Matrix Metallopeptidase 1 (MMP1), MMP1 (gene 4312); experiment: BSK_BE3C_MMP1: BioMAP Diversity Plus: BE3C Assay for Matrix Metallopeptidase 1 (MMP1) Biomarker Activity (AID 2283024); conditions: primary human bronchial epithelial cells; actives raise or lower the signal
# In short: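 Primary human bronchial epithelial cells were dosed with test chemicals, and MMP1 levels were measured by ELISA 24 h later. Data were fitted bidirectionally against DMSO as the negative control and activity baseline.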
# [8] = BSK_3C_Vis: BioMAP Diversity Plus: 3C Assay for Morphology Visualization (AID 2283025); conditions: primary human endothelial cells (HUVEC);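 also: fitted both ways so gain or loss versus DMSO counts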
# In short: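 Human umbilical vein endothelial cells in the 3C system were imaged by light microscopy 24 h after chemical dosing to record cell morphology. Activity was fitted bidirectionally against DMSO as negative control and baseline; the endpoint serves as a background control.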
# [9] = read-out: Pselectin, SELP (gene 6403); experiment: BSK_4H_Pselectin: BioMAP Diversity Plus: 4H Assay for Pselectin Biomarker Activity (AID 2283026); conditions: primary human endothelial cells (HUVEC); actives raise or lower the signal
# In short: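 Primary human umbilical vein endothelial cells were exposed to test chemical for 24 h, then cell-surface P-selectin was quantified by ELISA. Activity was fitted bidirectionally against DMSO as negative control and baseline.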
# [10] = BSK_4H_SRB: Viability Assessment in the BioMAP Diversity Plus: 4H Assay (AID 2283027); conditions: primary human endothelial cells (HUVEC);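 also: cells exposed to compound for 24 h before staining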;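 as to AC50: curves fitted both ways versus DMSO so AC50 may be loss or gain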
# In short: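 Human umbilical vein endothelial cells, 24 h after chemical dosing; total protein measured by 0.1% sulforhodamine B staining after 10% TCA fixation, read at 560 nm. Bidirectional fitting against DMSO.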
# [11] = BSK_BE3C_SRB: Viability Assessment in the BioMAP Diversity Plus: BE3C Assay (AID 2283028); conditions: primary human bronchial epithelial cells;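 as to AC50: fitted both ways so AC50 may mark signal gain or loss versus DMSO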
# In short: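 Cytotoxicity read-out: SRB (0.1%) staining of TCA-fixed (10%) human lung bronchial epithelial cells, absorbance 560 nm, 24 h post-dosing. Curves fitted both directions relative to DMSO.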
# [12] = read-out: Thrombomodulin, THBD (gene 7056); experiment: BSK_3C_Thrombomodulin: BioMAP Diversity Plus: 3C Assay for Thrombomodulin Biomarker Activity (AID 2283029); conditions: primary human endothelial cells (HUVEC); actives raise or lower the signal
# In short: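 Primary human umbilical vein endothelial cells (3C system) were exposed to chemical for 24 h, then thrombomodulin levels were measured by ELISA. Activity was fitted bidirectionally against the DMSO negative control as baseline.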
# [13] = read-out: Urokinase-type plasminogen activator receptor (uPAR), PLAUR (gene 5329); experiment: BSK_4H_uPAR: BioMAP Diversity Plus: 4H Assay for Urokinase-type plasminogen activator receptor (uPAR) Biomarker Activity (AID 2283030); conditions: primary human endothelial cells (HUVEC); actives raise or lower the signal
# In short: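 uPAR level read by ELISA on HUVEC cultures (BioMAP 4H) 24 h post-dosing, analyzed for gain or loss relative to DMSO. Parallel SRB staining assessed overt cytotoxicity.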
# [14] = read-out: Vascular endothelial growth factor receptor 2 (Homo sapiens) (UniProt P35968); experiment: BSK_4H_VEGFRII: BioMAP Diversity Plus: 4H Assay for Vascular endothelial growth factor receptor 2 (VEGFR2) Biomarker Activity (AID 2283031); conditions: primary human endothelial cells (HUVEC); actives raise or lower the signal;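 as to AC50: cell-surface VEGFR2 protein level quantified by ELISA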
# In short: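 Measured by ELISA after 24 h of compound treatment: VEGFR2 on primary human umbilical vein endothelial cells, fitted in both directions relative to DMSO. Parallel cultures received SRB staining (560 nm) for overt cytotoxicity.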
# [15] = read-out: Human Leukocyte Antigen - DR isotype (HLADR), HLA-DRA (gene 3122); experiment: BSK_BE3C_HLADR: BioMAP Diversity Plus: BE3C Assay for Human Leukocyte Antigen - DR isotype (HLADR) Biomarker Activity (AID 2283032); conditions: primary human bronchial epithelial cells; actives raise or lower the signal
# In short: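 Human primary bronchial epithelial cells in the BE3C system were exposed to chemicals for 24 h, after which HLA-DR levels were quantified by ELISA. Activity was fitted bidirectionally, gain or loss of signal, against DMSO as negative control and baseline.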
# [16] = read-out: Vascular cell adhesion molecule 1 (VCAM1), VCAM1 (gene 7412); experiment: BSK_4H_VCAM1: BioMAP Diversity Plus: 4H Assay for Vascular cell adhesion molecule 1 (VCAM1) Biomarker Activity (AID 2283033); conditions: primary human endothelial cells (HUVEC); actives raise or lower the signal;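 as to outcome: cell-surface VCAM-1 protein measured by ELISA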
# In short: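 Primary human umbilical vein endothelial cells were exposed to chemicals for 24 h, after which VCAM-1 was quantified by ELISA. Responses were fitted bidirectionally against DMSO as negative control and activity baseline.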
# [17] = read-out: Interferon-gamma inducible Protein 10 (IP10), CXCL10 (gene 3627); experiment: BSK_BE3C_IP10: BioMAP Diversity Plus: BE3C Assay for Interferon-gamma inducible Protein 10 (IP10) Biomarker Activity (AID 2283034); conditions: primary human bronchial epithelial cells; actives raise or lower the signal
# In short: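 Human primary bronchial epithelial cells were exposed to chemicals for 24 hours, after which IP-10 levels were measured by ELISA. Data were fitted bidirectionally against DMSO, which served as the negative control and activity baseline.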
# [18] = read-out: Human Leukocyte Antigen - DR isotype (HLADR), HLA-DRA (gene 3122); experiment: BSK_3C_HLADR: BioMAP Diversity Plus: 3C Assay for Human Leukocyte Antigen - DR isotype (HLADR) Biomarker Activity (AID 2283019); conditions: primary human endothelial cells (HUVEC); actives raise or lower the signal;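 as to outcome: ELISA of cell-surface HLA-DR on HUVEC 24 h after dosing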
# In short: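 Bidirectional fitting against DMSO was applied to the HLA-DR ELISA signal from human umbilical vein endothelial cells, 24 h post-dose. Cytotoxicity came from parallel SRB total-protein staining; 3C proliferation was counted by SRB at 48 h.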
# Chain of human Vitamin D Receptor (VDR), VDR (gene 7421) (P11473 whole entry, looked up, the tested form may be a part): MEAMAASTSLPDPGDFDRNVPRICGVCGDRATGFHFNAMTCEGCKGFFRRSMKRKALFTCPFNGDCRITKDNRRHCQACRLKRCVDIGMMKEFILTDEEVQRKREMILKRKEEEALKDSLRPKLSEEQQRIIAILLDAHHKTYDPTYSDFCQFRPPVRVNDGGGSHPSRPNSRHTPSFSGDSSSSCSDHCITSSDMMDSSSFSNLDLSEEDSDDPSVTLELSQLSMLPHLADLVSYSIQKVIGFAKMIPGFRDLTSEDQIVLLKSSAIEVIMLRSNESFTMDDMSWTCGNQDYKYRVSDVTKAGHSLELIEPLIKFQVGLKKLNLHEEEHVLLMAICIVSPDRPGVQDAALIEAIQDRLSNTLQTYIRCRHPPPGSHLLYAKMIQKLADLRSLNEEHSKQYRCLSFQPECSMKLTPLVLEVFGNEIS
# Chain of E-selectin (Homo sapiens) (P16581 whole entry, looked up): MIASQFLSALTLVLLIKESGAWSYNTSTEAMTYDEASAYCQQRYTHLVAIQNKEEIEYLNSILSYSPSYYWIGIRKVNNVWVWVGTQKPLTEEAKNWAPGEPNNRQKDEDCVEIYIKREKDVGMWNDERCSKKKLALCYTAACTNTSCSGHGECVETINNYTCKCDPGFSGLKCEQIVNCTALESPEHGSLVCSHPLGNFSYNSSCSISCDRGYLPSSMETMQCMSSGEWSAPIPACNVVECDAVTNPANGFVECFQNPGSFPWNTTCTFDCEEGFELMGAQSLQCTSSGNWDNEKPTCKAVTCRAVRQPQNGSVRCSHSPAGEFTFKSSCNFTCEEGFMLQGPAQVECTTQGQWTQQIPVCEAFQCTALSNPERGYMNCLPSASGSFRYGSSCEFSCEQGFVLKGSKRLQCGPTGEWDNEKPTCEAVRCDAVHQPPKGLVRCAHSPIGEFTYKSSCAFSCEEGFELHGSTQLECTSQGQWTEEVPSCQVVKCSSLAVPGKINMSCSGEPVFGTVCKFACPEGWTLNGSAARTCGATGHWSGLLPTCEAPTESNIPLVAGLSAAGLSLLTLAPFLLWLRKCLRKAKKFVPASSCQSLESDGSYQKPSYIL
smiles,measurement,setting,value
CC(=O)C(Cl)C(=O)N(C)C (configuration not stated),AC50,[1],20 µM (active)
same,AC50,[2],20 µM (active)
same,AC50,[3],20 µM (active)
same,AC50,[4],20 µM (active)
same,outcome,[5],inactive
same,outcome,[6],inactive
same,outcome,[7],inactive
same,AC50,[8],37.5 µM (active)
same,AC50,[9],15.6 µM (active)
same,outcome,[10],inactive
same,outcome,[11],inactive
same,outcome,[12],inactive
same,outcome,[13],inactive
same,outcome,[14],inactive
same,AC50,[15],26.9 µM (active)
same,AC50,[16],24.3 µM (active)
same,AC50,[17],20 µM (active)
O=C(Cc1ccccc1)c1ccccc1,outcome,[6],inactive
ClC(Cl)=C(Cl)C(Cl)=C(Cl)Cl,AC50,[1],14.5 µM (active)
same,AC50,[2],36.7 µM (active)
same,AC50,[3],31.4 µM (active)
same,AC50,[4],31.6 µM (active)
same,AC50,[18],29.8 µM (active)
same,AC50,[5],36.5 µM (active)
same,AC50,[7],20 µM (active)
same,AC50,[8],37.5 µM (active)
same,AC50,[9],33.6 µM (active)
same,AC50,[10],34.2 µM (active)
same,AC50,[11],31.2 µM (active)
same,outcome,[12],inactive
same,AC50,[13],32.2 µM (active)
same,AC50,[14],31.1 µM (active)
same,AC50,[15],26.9 µM (active)
same,AC50,[16],34.8 µM (active)
same,AC50,[17],31.5 µM (active)
Nc1ncc([N+](=O)[O-])s1,outcome,[1],inactive
same,outcome,[2],inactive
same,outcome,[3],inactive
same,outcome,[4],inactive
same,outcome,[18],inactive
same,outcome,[5],inactive
same,outcome,[7],inactive
same,outcome,[8],inactive
same,outcome,[9],inactive
same,outcome,[10],inactive
same,outcome,[11],inactive
same,outcome,[12],inactive
same,outcome,[13],inactive
same,outcome,[14],inactive
same,outcome,[15],inactive
same,outcome,[16],inactive
same,outcome,[17],inactive
O=S(=O)(c1ccc(Cl)cc1)c1ccc(Cl)cc1,outcome,[1],inactive
same,outcome,[2],inactive
same,outcome,[3],inactive
same,outcome,[4],inactive
same,outcome,[18],inactive
same,outcome,[5],inactive
same,outcome,[6],inactive
same,outcome,[7],inactive
same,outcome,[8],inactive
same,outcome,[9],inactive
same,outcome,[10],inactive
same,outcome,[11],inactive
same,outcome,[12],inactive
same,outcome,[13],inactive
same,outcome,[14],inactive
same,outcome,[15],inactive
same,outcome,[16],inactive
same,outcome,[17],inactive
COP(=S)(OC)Oc1cc(Cl)c(Cl)cc1Cl,outcome,[1],inactive
same,outcome,[2],inactive
same,outcome,[3],inactive
same,outcome,[4],inactive
same,AC50,[18],27.4 µM (active)
same,outcome,[5],inactive
same,AC50,[7],20 µM (active)
same,outcome,[8],inactive
same,AC50,[9],20 µM (active)
same,AC50,[10],20 µM (active)
same,outcome,[11],inactive
same,outcome,[12],inactive
same,outcome,[13],inactive
same,outcome,[14],inactive
same,outcome,[15],inactive
same,AC50,[16],24.9 µM (active)
same,AC50,[17],19.1 µM (active)
